The structures appear in SMILES notation. Several values for one entry are separate records, joined by “and”; a condition that tells them apart may be missing. Identical values can stand only once. In all, about 190,000 compounds went through this assay and about 6,900 (3.6%) were called active. No stated cut-off is given here; in the data, active means inhibition above about 50%; inactive means the rest. This excerpt belongs to a sample that is enriched for actives. Where a structure was tested more than once in an assay, its records may differ in their call.

In the assay the target is Huntingtin (Homo sapiens) (UniProt P42858). In words: mutant huntingtin-calmodulin interaction inhibitors – biochemical, AlphaScreen, primary screen (AID 1671202).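 Further: 0% = both proteins with DMSO and 100% = one protein alone.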 The conditions noted are these: AlphaScreen His-mHTT/GST-CaM binding, luminescence; at 15 µM, stronger effect = higher value.
Huntingtin (Homo sapiens), sequence (P42858 whole entry, looked up, stated change not applied): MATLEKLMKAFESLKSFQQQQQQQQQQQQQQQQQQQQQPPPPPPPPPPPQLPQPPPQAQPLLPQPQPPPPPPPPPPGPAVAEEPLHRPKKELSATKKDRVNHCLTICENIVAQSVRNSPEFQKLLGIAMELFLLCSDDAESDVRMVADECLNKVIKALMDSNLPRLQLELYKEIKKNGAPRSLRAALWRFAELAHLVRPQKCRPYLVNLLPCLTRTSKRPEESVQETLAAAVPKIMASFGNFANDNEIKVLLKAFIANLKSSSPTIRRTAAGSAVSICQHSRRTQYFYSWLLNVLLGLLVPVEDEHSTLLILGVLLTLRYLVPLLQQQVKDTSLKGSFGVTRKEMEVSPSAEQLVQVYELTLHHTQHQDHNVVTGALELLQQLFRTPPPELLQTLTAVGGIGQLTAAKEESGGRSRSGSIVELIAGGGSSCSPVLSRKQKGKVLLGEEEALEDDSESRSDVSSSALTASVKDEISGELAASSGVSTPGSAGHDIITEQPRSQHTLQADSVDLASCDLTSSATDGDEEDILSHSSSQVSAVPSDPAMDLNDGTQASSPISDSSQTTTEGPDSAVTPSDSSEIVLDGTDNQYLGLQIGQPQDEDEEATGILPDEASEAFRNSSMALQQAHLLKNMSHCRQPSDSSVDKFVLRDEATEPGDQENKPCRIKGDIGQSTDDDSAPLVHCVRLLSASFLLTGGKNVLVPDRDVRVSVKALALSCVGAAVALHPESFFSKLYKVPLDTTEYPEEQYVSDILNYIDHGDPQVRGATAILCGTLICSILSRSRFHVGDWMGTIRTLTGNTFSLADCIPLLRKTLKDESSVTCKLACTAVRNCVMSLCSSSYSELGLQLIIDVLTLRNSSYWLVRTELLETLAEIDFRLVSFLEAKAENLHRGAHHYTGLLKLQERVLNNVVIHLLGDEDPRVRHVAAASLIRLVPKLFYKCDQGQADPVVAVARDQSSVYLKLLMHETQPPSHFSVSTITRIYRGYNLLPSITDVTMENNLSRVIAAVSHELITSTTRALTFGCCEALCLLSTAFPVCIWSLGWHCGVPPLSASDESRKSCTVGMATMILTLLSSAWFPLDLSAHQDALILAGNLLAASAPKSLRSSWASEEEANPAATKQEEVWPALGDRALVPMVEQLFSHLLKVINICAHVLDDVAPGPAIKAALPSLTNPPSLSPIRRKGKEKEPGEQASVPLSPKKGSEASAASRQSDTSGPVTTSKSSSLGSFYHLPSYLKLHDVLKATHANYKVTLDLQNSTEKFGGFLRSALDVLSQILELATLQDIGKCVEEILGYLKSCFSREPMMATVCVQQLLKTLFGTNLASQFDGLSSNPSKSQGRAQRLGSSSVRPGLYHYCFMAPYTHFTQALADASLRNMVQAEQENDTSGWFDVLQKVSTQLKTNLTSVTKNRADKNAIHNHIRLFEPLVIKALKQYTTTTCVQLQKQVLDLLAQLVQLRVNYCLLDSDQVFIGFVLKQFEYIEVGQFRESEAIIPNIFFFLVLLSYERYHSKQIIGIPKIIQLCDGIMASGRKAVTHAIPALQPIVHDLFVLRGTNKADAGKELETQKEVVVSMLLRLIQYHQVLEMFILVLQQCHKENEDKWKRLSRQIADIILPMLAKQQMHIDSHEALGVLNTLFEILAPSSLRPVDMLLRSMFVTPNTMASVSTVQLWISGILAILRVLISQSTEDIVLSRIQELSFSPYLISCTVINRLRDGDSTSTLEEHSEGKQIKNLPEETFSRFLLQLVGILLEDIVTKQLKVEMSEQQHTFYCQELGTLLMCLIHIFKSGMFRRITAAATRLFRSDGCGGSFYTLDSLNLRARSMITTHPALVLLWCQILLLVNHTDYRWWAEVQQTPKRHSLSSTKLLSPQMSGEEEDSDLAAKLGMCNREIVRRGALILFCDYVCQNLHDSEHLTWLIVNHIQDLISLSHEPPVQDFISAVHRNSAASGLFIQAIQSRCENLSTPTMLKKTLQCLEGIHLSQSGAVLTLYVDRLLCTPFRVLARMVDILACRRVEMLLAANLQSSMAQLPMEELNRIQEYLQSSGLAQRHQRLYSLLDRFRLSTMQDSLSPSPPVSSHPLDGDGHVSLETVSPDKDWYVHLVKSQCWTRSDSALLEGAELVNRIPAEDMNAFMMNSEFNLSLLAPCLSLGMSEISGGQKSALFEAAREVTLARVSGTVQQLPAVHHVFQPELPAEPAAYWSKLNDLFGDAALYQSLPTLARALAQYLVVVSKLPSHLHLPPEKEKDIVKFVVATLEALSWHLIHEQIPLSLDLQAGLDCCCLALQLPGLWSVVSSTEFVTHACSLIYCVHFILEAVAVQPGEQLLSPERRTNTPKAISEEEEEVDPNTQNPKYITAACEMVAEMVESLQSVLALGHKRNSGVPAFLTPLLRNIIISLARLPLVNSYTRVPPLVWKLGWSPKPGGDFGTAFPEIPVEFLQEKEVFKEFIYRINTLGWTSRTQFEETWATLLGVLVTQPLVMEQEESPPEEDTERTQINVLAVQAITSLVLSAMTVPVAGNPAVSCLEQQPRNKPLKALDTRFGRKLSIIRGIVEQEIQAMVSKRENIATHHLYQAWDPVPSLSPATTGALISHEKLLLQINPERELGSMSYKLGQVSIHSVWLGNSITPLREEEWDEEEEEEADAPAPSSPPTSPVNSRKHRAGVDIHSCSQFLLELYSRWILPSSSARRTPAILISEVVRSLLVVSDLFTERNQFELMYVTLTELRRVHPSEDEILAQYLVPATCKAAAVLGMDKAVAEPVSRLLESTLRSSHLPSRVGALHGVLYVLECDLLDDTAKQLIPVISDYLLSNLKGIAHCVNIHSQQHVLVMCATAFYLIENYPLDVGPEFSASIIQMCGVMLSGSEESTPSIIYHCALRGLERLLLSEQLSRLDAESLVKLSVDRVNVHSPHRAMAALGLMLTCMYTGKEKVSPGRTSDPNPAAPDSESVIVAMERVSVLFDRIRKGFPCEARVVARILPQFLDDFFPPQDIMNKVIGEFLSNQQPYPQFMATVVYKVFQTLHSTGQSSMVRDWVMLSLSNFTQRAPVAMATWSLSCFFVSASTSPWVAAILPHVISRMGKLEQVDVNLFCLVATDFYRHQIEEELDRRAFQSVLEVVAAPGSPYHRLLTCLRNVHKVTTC
Turning to `N=C1S/C(=C\c2cccs2)C(=O)N1c1ccc2c(c1)OCO2`, the inhibition is 2% (inactive).

With `Cc1ccc(CNC(=O)C2CC(=O)N(C3CCCCC3)C2)cc1` (configuration not stated), the inhibition was 2.18% (inactive).

Regarding `Cc1ccc(C2NC(=O)c3c(sc4c3CCCC4)N2)c(O)c1` (configuration not stated), the inhibition was 78% (active).

For `COc1ccc(C)cc1NC(=O)N1CC2CC(NC(=O)c3cccs3)C1C2` (configuration not stated), the inhibition is 3.7% (inactive).

As to `Cn1c(SCc2ccc([N+](=O)[O-])cc2)nnc1-c1cccs1`, the inhibition is 4% (inactive).

`Cc1ccc(C(=O)Nc2cnc(N3CCCCC3)nc2)c(C)c1`: the inhibition is 9.7% (inactive).

On to `CC(C)(C)NC(=O)c1ccc2c(c1)CCN2C(=O)C1CC1`, for which the inhibition was -4.5% (inactive).

`Cc1ccc2c(c1)C(=O)N1CCCCC1C(=O)N2CC(=O)NCCN1CCCCCC1` (configuration not stated): the inhibition was 75% (active).

Consider `COc1ccc(C2C(C#N)=C(N)N(c3ccccc3[N+](=O)[O-])C3=C2C(=O)CCC3)cc1` (configuration not stated), for which the inhibition was 21% (inactive).

For `O=C(c1cccc(-n2cnnn2)c1)N1CCN(c2ccc(-c3cccs3)nn2)CC1`, the inhibition is 2.8% (inactive).

Consider `Cc1ccc(S(=O)(=O)Nc2ccccc2C(=O)NN)cc1`, for which the inhibition was 5.3% (inactive).

Take `COc1ccc(-c2coc3c4c(ccc3c2=O)OCN(CC(C)C)C4)cc1`: the inhibition was -3.5% (inactive).

Take `N=C1S/C(=C\c2ccc(N3CCOCC3)cc2)C(=O)N1c1ccccc1Cl`: the inhibition is 39% (inactive).

Regarding `Cc1nc(-c2ccc(C(=O)Nc3ccc(C)c(F)c3)cc2)cs1`, the inhibition was -6% (inactive).

Take `Cc1cc(Cl)ccc1OCC(=O)NCCc1nc2ccccc2[nH]1`: the inhibition was 19% (inactive).

`CCN(CC)CCC(c1ccc2c(c1)OCO2)c1c(OC)cc(OC)c2c(-c3ccccc3)cc(=O)oc12` (configuration not stated): the inhibition was 101% (active).

For `CCN(CC)c1ncc2c(n1)CCC(C(=O)N(C)c1ccc(C)c(C)c1)C2` (configuration not stated), the inhibition is 25.8% (inactive).

Take `CCCn1cc2c3c(cccc31)CN(C(=O)Nc1cc(OC)c(OC)c(OC)c1)CC2`: the inhibition was 2.35% (inactive).

With `Clc1ccc(Cl)c(-c2ccc(CNC3CC3)o2)c1`, the inhibition was -25.6% (inactive).

For `Cc1ccc(-c2cc3c(N4CCC(C(=O)NCc5cccnc5)CC4)nccn3n2)cc1C`, the inhibition is 59.9% (active).

Consider `Cc1ccc(N2CCN(C3CCCCCC3)CC2)cc1`, for which the inhibition is 7.2% (inactive).

Consider `COc1cccc(CNC(=O)CC2CCN(S(=O)(=O)c3ccc(Cl)s3)CC2)c1`, for which the inhibition was -9.77% (inactive).

Take `C=CCNCCCOc1ccc(Br)cc1C`: the inhibition was 0.1% (inactive).

Regarding `COc1cc(OC)c(OC)cc1/C=C1N=C(/C=C/c2ccccc2)OC/1=O`, the inhibition was -2% (inactive).

Regarding `O=[N+]([O-])c1ccccc1/C=C/CN1CCN(c2ccccc2)CC1`, the inhibition is 32.8% (inactive).

Consider `O=C1C(Nc2ccc(Br)cc2)=CC(=NS(=O)(=O)c2cccs2)c2ccccc21`, for which the inhibition is 80% (active).

Turning to `COC(=O)c1ccccc1NC(=O)N1CCc2[nH]cnc2C1c1ccncc1` (configuration not stated), the inhibition is 7.22% (inactive).

For the compound `CCOc1ccc(-c2cc(C(=O)NCc3ccccn3)c3ccccc3n2)cc1`, the inhibition was -9.8% (inactive) and 70% (active).

For `Cn1nc(COc2ccccc2)c2c1CCN(C(=O)Nc1ccc(F)cc1F)C2`, the inhibition was 22.3% (inactive).

With `COc1cc(OC)c(OC)cc1/C=C1/CC/C(=C\c2cc(OC)c(OC)cc2OC)C1=O`, the inhibition is 23% (inactive).

In the case of `O=C(NCc1nnc2n1CCCC2)c1ccc2c(c1)OCO2`, the inhibition is -5.87% (inactive).

For the compound `COCCNC(=O)c1ccc2c(c1)ncn2-c1ccc(C)c(Cl)c1`, the inhibition was 24% (inactive).

Take `Cc1nc(-c2ccccc2)sc1C(=O)NCCOc1ccc(-c2cccs2)nn1`: the inhibition was 6% (inactive).

For `CCOc1ccc(S(=O)(=O)N=C2C=C(Nc3ccc(C)cc3)C(=O)c3ccccc32)cc1`, the inhibition is 93% (active).

Consider `Cn1cccc1CN(C(=O)Nc1ccccc1Cl)C1CC1`, for which the inhibition was 22% (inactive).

Consider `CC(=O)Nc1ccc(NC(=O)c2ccc(N(C)C)cc2)cc1`, for which the inhibition was 5.9% (inactive).

On to `COCCCNC(=O)C1CCN(c2nnc(-c3ccccc3)o2)CC1`, for which the inhibition was 2.64% (inactive).

On to `CCCN1C(=O)COc2ccc(-c3noc(-c4ccccc4C(F)(F)F)n3)cc21`, for which the inhibition was -2.1% (inactive).

On to `Cn1c(C2CCN(C(=O)Cc3ccccc3)C2)nc2ccncc21` (configuration not stated), for which the inhibition was -1.65% (inactive).

For `Cc1nn2c(=O)/c(=C/c3ccc(-c4ccc(F)cc4)o3)sc2nc1=O`, the inhibition was -2% (inactive).

For the compound `O=C(c1ccco1)N1CCN(c2ccc([N+](=O)[O-])cc2)CC1`, the inhibition was 0.2% (inactive).

With `C=C(C)c1nc2ccc(Br)cc2c(=O)o1`, the inhibition is -3% (inactive).

Consider `Cc1ccc(C(=O)Nc2ccc(-n3cnnn3)c(C)c2)cc1`, for which the inhibition is -6.6% (inactive).

With `COc1cccc(OC)c1C(=O)Nc1sc2c(c1C(N)=O)CCCC2`, the inhibition is 25.3% (inactive).

In the case of `CCNc1nc(NCC)n2c(SCC(=O)c3ccc(C(C)(C)C)cc3)nnc2n1`, the inhibition was -3% (inactive).

For `Cc1ccccc1Cc1c(C)nc2c(C(=O)NC3CCCCC3)cnn2c1C`, the inhibition is 3% (inactive).

For the compound `CCN1C(=O)CCc2cc(NC(=O)c3sccc3C)ccc21`, the inhibition is -2.8% (inactive).

For `COc1cc(CN2CCC(O)CC2)ccc1OCc1ccccc1`, the inhibition is -5.7% (inactive).

As for `CC(C)CNC(=O)C1CCN(c2nc3ccc(-c4ccncc4)nc3s2)CC1`, the inhibition is 4.07% (inactive).

As for `CCn1cc(-c2ccc(C)cc2)cc1C(=O)NCc1cccnc1`, the inhibition is 46.7% (inactive).

As for `Cc1cccc2c(C(=O)N3CCOCC3)cc(-c3ccccc3)nc12`, the inhibition was 26.2% (inactive).

As for `Cc1cc(C)n(CC(=O)N2CCCC3(C2)Nc2cccnc2NC3=NC2CCCC2)n1` (configuration not stated), the inhibition is -1.34% (inactive).

Turning to `O=C(Nc1ccc(Cl)c(C(=O)O)c1)c1ncn[nH]1`, the inhibition was 18.5% (inactive) and 57% (active).

As to `Cn1nc(C(=O)NCc2ccccc2)c2c1CCN(C(=O)c1cccc(F)c1)C2`, the inhibition was 64.8% (active).

Take `COc1ccc(N2C(=O)NC3CC2(C)Oc2ccccc23)cc1Cl` (configuration not stated): the inhibition was -0.83% (inactive).

With `Cc1ccn2c(-c3csc(Nc4ccc(N)cc4)n3)c(C)nc2c1`, the inhibition is 64.7% (active).

`CCN(CC)C(=NS(=O)(=O)c1ccccc1)c1ccc(Cl)cc1`: the inhibition was -3% (inactive).

Turning to `COc1cccc(C=C2Oc3c(ccc(O)c3CN(C)Cc3ccccc3)C2=O)c1OC`, the inhibition was 93.1% (active).

`CCn1cc(-c2ccc(F)cc2)cc1C(=O)NC(C)c1cccnc1` (configuration not stated): the inhibition was 50.5% (active).

For `CCCNC(=O)Cc1cn(C)c2ncccc12`, the inhibition was -16.2% (inactive).

Regarding `C=CCN(C(C)=O)c1nc(C)c(Cl)c(OC)n1`, the inhibition was -2% (inactive).

Take `O=C(Nc1ccc2c(c1)OCO2)N1CCOc2ccccc21`: the inhibition is 7.08% (inactive).

Turning to `CC(C)Oc1ccc(C(=O)N2CCN(Cc3nc(-c4ccco4)cs3)CC2)cc1`, the inhibition is 9.1% (inactive).

For the compound `O=C(c1cccc2[nH]cc(CN3CCCC3)c12)N1CCN(c2ccccc2)CC1`, the inhibition is 54.3% (active).

As for `CCCN1CCn2cc(C(=O)N3CCN(c4cccc(OC)c4)CC3)nc2C1`, the inhibition is 4.51% (inactive).

As to `O=C1CC(c2ccccc2)=NN1c1ccc([N+](=O)[O-])cc1`, the inhibition is 91% (active).

Consider `COc1cc(C=Nc2oc(C)c(C)c2C#N)ccc1O`, for which the inhibition is 6% (inactive).

As for `O=C(O)c1ccccc1C(=O)Nc1cccc2cccnc12`, the inhibition is 4% (inactive).

For `COc1ccc(N2C(=O)CC(Nc3ccc(OC(F)(F)F)cc3)C2=O)cc1` (configuration not stated), the inhibition is -4% (inactive).

`Cc1cc(C(=O)N2CC(C(=O)N3CCN(c4ccc(Cl)c(Cl)c4)CC3)C2)no1`: the inhibition was 66.7% (active).

Take `COc1cccc(C(=O)N2CCc3c(c(C(=O)NCc4cccc(C)c4)nn3C)C2)c1`: the inhibition was 66.6% (active).

Regarding `CCCCS(=O)(=O)N1CCc2c(nc3cc(-c4ccccc4Cl)[nH]n3c2=O)C1`, the inhibition is 21.9% (inactive).

With `Cc1nc(-c2nnc(NC(=O)c3ccnn3C)o2)cs1`, the inhibition was 50.2% (active).

Consider `CCOc1ccc(-c2ccc(N3CCN(C(=O)Cn4cnc5ccccc54)CC3)nn2)cc1`, for which the inhibition was 14.5% (inactive).

With `O=C(Nc1cccc(Cl)c1)Nc1c2c(nn1-c1ccccc1)CSC2`, the inhibition was 15.8% (inactive).

Turning to `COc1cccc2cc(-c3nc(-c4ccc5c(c4)OCO5)cs3)c(=O)oc12`, the inhibition is -9% (inactive).

Consider `COc1ccc(C2=NN3C(C2)c2ccccc2OC3c2cccc([N+](=O)[O-])c2)cc1` (configuration not stated), for which the inhibition was 10% (inactive).

In the case of `CCC(Sc1nnnn1-c1ccccc1)C(=O)Nc1nnc(C(C)C)s1` (configuration not stated), the inhibition is 6.4% (inactive).

In the case of `CCc1ccc(CNC(=O)c2c(C)sc3c(=O)n(C4CCCC4)cnc23)cc1`, the inhibition is -6.7% (inactive).

In the case of `CC1CCCN(c2ccc(-c3noc(CN(C)C4CCCCC4)n3)cn2)C1` (configuration not stated), the inhibition is 10% (inactive).

In the case of `CCOc1ccccc1C(=O)Nc1c2c(nn1-c1cccc(Cl)c1)CSC2`, the inhibition was 0% (inactive).

Turning to `CN(C)c1ncccc1NC(=O)c1ccc(C#N)cc1`, the inhibition was 4.1% (inactive).

In the case of `Cc1cccc2nnc(N3CCC(C(=O)N4CCOCC4)CC3)n12`, the inhibition is 1.65% (inactive).

Take `CCN1CCCC1CNC(=O)c1ccc(Sc2ccc(C)cc2)c(NC(C)=O)c1` (configuration not stated): the inhibition is -3% (inactive).

For the compound `CCOc1ccccc1/C=C1\N=C(c2ccc([N+](=O)[O-])cc2Cl)OC1=O`, the inhibition is -1% (inactive).

Take `COc1ccc(C(=O)N2CCOC(COc3ccc(C)cc3)C2)cc1` (configuration not stated): the inhibition is 4.7% (inactive).

In the case of `CCC(C)NC(=O)Cn1cnc2c(oc3ccccc32)c1=O` (configuration not stated), the inhibition was -6.1% (inactive).

In the case of `c1ccc(-c2n[nH]c(C3CCCN(Cc4ccccn4)C3)n2)cc1` (configuration not stated), the inhibition is 100% (active).

Regarding `O=[N+]([O-])c1cccc(C=Nc2ccc3nc(-c4cccc(F)c4)oc3c2)c1O`, the inhibition is 1% (inactive).

On to `N#Cc1ccc(C(=O)N2CCC(COc3ccc(C(=O)N4CCCC4)cc3)CC2)cc1`, for which the inhibition was 3.57% (inactive).

`CCOc1cccc(C(=O)Nc2ccc(-c3nc4ncccc4o3)cc2)c1`: the inhibition is -4% (inactive).

With `CCOc1cccc(CN2CCc3nc(Nc4ccc(OC)cc4)ncc3C2)c1`, the inhibition was -0.89% (inactive).

As for `Cc1cccc(OCC(O)CNC2CCCC2)c1` (configuration not stated), the inhibition is -1.4% (inactive).

In the case of `COc1ccc(N2C(=O)C3CCCN3C2c2cccs2)cc1` (configuration not stated), the inhibition is -7.68% (inactive).

In the case of `CC(=O)N(C)CC(=O)N1N=C(c2ccccc2Cl)CC1c1ccccc1Cl` (configuration not stated), the inhibition is 56.2% (active).

`CC(=O)NC(=Nc1nc(C)cc(C)n1)Nc1cccc(C)c1C`: the inhibition was 0% (inactive).

Regarding `Cc1cccc(CNC(=O)CN2C(=O)C3CCCN3C(=O)c3cccc(C)c32)c1` (configuration not stated), the inhibition was -6.69% (inactive).

Source of the values: PubChem BioAssay AID1671202 (University of Kansas High Throughput Screening Laboratory, 2021).
